Measured values taken from PubChem BioAssay AID1159580 (chemical genetic matrix, 2015).
Several values for one entry are separate records, joined by “and”; a condition that tells them apart may be missing. Equal entries are not always repeated. Among all 5,500 compounds or so, about 2,000 (36%) were called active. About 18% were inconclusive and are not listed. Rule as the data show it: active = normalized growth mostly below about 0.91 (no sharp cut-off); inconclusive = no clear call, values can overlap the other calls; inactive = mostly above about 0.92. The list shows a part of the results.

Assay: chemical genetic growth profiling, strain panel (AID 1159580);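 also: tested at 20 µM; growth read once vehicle control cultures reached saturation at 30 °C; 1 = growth at the plate median or of vehicle wells; lower values mean less growth of the strain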
Conditions: S. cerevisiae deletion strains, growth OD

Measured: normalized growth

CC(=O)O[C@@H]1C=C[C@@]2(C)C(C[C@@H](OC(C)=O)[C@@]3(C)C4=CC(=O)O[C@@H](c5ccoc5)[C@]4(C)CCC23)C1(C)C (stereo partly specified)
inactive: locus YAL013W, strain DEP1, active compounds read low 1.01 | locus YAL021C, strain ccr4, active compounds read low 1 | locus YAL026C, strain drs2, active compounds read low 0.985 | locus YAL030W, strain snc1, active compounds read low 0.99 | locus YBL061C, strain skt5, active compounds read low 0.992 | locus YBR009C, strain hhf1, active compounds read low 1 | locus YBR021W, strain FUR4, active compounds read low 1.03 | locus YBR023C, strain chs3, active compounds read low 1.01 | locus YBR171W, strain sec66, active compounds read low 0.994 | locus YBR229C, strain ROT2, active compounds read low 1.02 | locus YBR231C, strain swc5, active compounds read low 0.99 | locus YBR279W, strain paf1, active compounds read low 1 | locus YCL011C, strain gbp2, active compounds read low 0.982 | locus YCL016C, strain dcc1, active compounds read low 0.975 | locus YCL061C, strain MRC1, active compounds read low 0.997 | locus YCL069W, strain vba3, active compounds read low 1.02 | locus YCR088W, strain abp1, active compounds read low 1.01 | locus YDL005C, strain med2, active compounds read low 0.984 | locus YDL035C, strain GPR1, active compounds read low 0.991 | locus YDL040C, strain nat1, active compounds read low 0.993 | locus YDL074C, strain BRE1, active compounds read low 0.964 | locus YDL101C, strain DUN1, active compounds read low 0.998 | locus YDL134C, strain PPH21, active compounds read low 1 | locus YDR001C, strain nth1, active compounds read low 0.993 | locus YDR069C, strain doa4, active compounds read low 0.996 | locus YDR137W, strain rgp1, active compounds read low 0.946 | locus YDR150W, strain NUM1, active compounds read low 1.01 | locus YDR159W, strain sac3, active compounds read low 0.979 | locus YDR162C, strain NBP2, active compounds read low 0.964 | locus YDR195W, strain ref2 0.975 | locus YDR297W, strain sur2, active compounds read low 0.981 | locus YDR334W, strain swr1, active compounds read low 0.988 | locus YDR335W, strain msn5, active compounds read low 0.986 | locus YDR392W, strain spt3, active compounds read low 0.951 | locus YEL003W, strain gim4, active compounds read low 0.997 | locus YEL037C, strain rad23, active compounds read low 1 | locus YEL061C, strain CIN8 (second series), active compounds read low 0.992 | locus YEL061C, strain CIN8, active compounds read low 1.02 | locus YER015W, strain faa2, active compounds read low 0.991 | locus YER016W, strain bim1, active compounds read low 1.01 | locus YER111C, strain swi4, active compounds read low 1 | locus YER155C, strain BEM2 (second series), active compounds read low 1.01 | locus YER155C, strain BEM2, active compounds read low 1.01 | locus YER167W, strain BCK2, active compounds read low 1.01 | locus YFR010W, strain ubp6, active compounds read low 1.01 | locus YGL167C, strain pmr1, active compounds read low 0.988 | locus YGL173C, strain kem1, active compounds read low 1.02 | locus YGL227W, strain vid30, active compounds read low 1 | locus YGL240W, strain doc1, active compounds read low 1 | locus YGL248W, strain PDE1, active compounds read low 1.02 | locus YGL253W, strain hxk2, active compounds read low 0.971 | locus YGR078C, strain PAC10, active compounds read low 1.02 | locus YGR229C, strain SMI1, active compounds read low 0.98 | locus YHR013C, strain ard1, active compounds read low 0.973 | locus YHR027C, strain rpn1, active compounds read low 0.983 | locus YHR030C, strain SLT2, active compounds read low 1.02 and 0.986 | locus YHR079C, strain IRE1, active compounds read low 0.986 | locus YHR129C, strain ARP1, active compounds read low 1.01 | locus YHR142W, strain chs7, active compounds read low 0.965 | locus YIL066C, strain RNR3, active compounds read low 1.02 | locus YIL073C, strain SPO22, active compounds read low 1.03 | locus YJL092W, strain hpr5, active compounds read low 0.987 | locus YJL095W, strain BCK1 (second series), active compounds read low 0.974 | locus YJL095W, strain BCK1, active compounds read low 0.979 and 0.982 | locus YJL115W, strain asf1, active compounds read low 0.99 | locus YJL129C, strain trk1, active compounds read low 0.959 | locus YJL134W, strain LCB3, active compounds read low 1.02 | locus YJL154C, strain vps35, active compounds read low 0.989 | locus YJL164C, strain tpk1, active compounds read low 1 | locus YJL166W, strain qcr8, active compounds read low 1 | locus YJL187C, strain SWE1 (second series), active compounds read low 1 | locus YJL187C, strain SWE1, active compounds read low 0.994 | locus YJR043C, strain POL32, active compounds read low 1.04
active: locus YCL029C, strain bik1, active compounds read low 0.0759 | locus YDL185W, strain tfp1, active compounds read low 0.0668 | locus YDL192W, strain arf1, active compounds read low 0.0652 | locus YDR101C, strain arx1, active compounds read low 0.0671 | locus YDR318W, strain mcm21, active compounds read low 0.0639 | locus YDR388W, active compounds read low 0.0562 | locus YDR502C, strain sam2, active compounds read low 0.0613 | locus YER110C, active compounds read low 0.0742 | locus YGL078C, strain dbp3, active compounds read low 0.0566 | locus YGL086W, strain mad1, active compounds read low 0.0536 | locus YGR135W, strain pre9, active compounds read low 0.0645 | locus YGR252W, strain gcn5, active compounds read low 0.164 | locus YHR079C, strain IRE1 (second series), active compounds read low 0.0734 | locus YHR094C, strain hxt1, active compounds read low 0.0578 | locus YHR200W, strain rpn10, active compounds read low 0.0597 | locus YIL125W, strain kgd1, active compounds read low 0.0589 | locus YIR030C, strain dcg1, active compounds read low 0.0619 | locus YJL168C, strain set2, active compounds read low 0.0579
